From PubChem BioAssay (NCI)
This is part of a sample that, as a whole, favours compounds with a hit. Of some 83,000 tested, about 20% had one in any assay.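 Assay: single dose, 48 h. Readout: percent growth (0 = no net growth; negative = cell death). Active: <10.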 Activity calls are given as the source filed them.

Legend:
Experiment in all cases: NCI-60 one-dose screen, 48 h (100 = growth as untreated, 0 = no growth, -100 = all killed)
Conditions in all cases: 10 µM unless noted
SR leukemia = tested on: SR leukemia
RPMI-8226 leukemia = tested on: RPMI-8226 leukemia
OVCAR-5 ovarian = tested on: OVCAR-5 ovarian
OVCAR-4 ovarian = tested on: OVCAR-4 ovarian
SK-OV-3 ovarian = tested on: SK-OV-3 ovarian
IGROV1 ovarian = tested on: IGROV1 ovarian
OVCAR-3 ovarian = tested on: OVCAR-3 ovarian
HS 578T breast = tested on: HS 578T breast
NCI/ADR-RES ovarian = tested on: NCI/ADR-RES ovarian
T-47D breast = tested on: T-47D breast
BT-549 breast = tested on: BT-549 breast
MDA-MB-435 melanoma = tested on: MDA-MB-435 melanoma
SW-620 colon = tested on: SW-620 colon
MCF7 breast = tested on: MCF7 breast
HCT-116 colon = tested on: HCT-116 colon
HCC-2998 colon = tested on: HCC-2998 colon
KM12 colon = tested on: KM12 colon

Measured: growth

O=C(CN1CCCCC1)Nc1nc(-c2cc3ccccc3oc2=O)cs1
inactive: SR leukemia 89.5% | RPMI-8226 leukemia 106% | OVCAR-5 ovarian 104% | OVCAR-4 ovarian 95.3% | SK-OV-3 ovarian 119% | IGROV1 ovarian 92.9% | OVCAR-3 ovarian 111% | HS 578T breast 93.3% | NCI/ADR-RES ovarian 101% | T-47D breast 87.7% | BT-549 breast 100% | MDA-MB-435 melanoma 104% | SW-620 colon 99.2% | MCF7 breast 88.7% | HCT-116 colon 101% | HCC-2998 colon 104% | KM12 colon 99.9%

CCCOC(=O)Nc1nc2ccc(SCC(C)C)cc2s1
inactive: SR leukemia 14.3% | RPMI-8226 leukemia 28.4% | OVCAR-5 ovarian 60.1% | OVCAR-4 ovarian 61.2% | SK-OV-3 ovarian 48.5% | IGROV1 ovarian 55.4% | OVCAR-3 ovarian 15.6% | HS 578T breast 65.3% | NCI/ADR-RES ovarian 16.1% | T-47D breast 37.8% | BT-549 breast 52.3% | SW-620 colon 33.8% | MCF7 breast 19.7% | HCT-116 colon 34.6% | HCC-2998 colon 77.1% | KM12 colon 38.8%
active: MDA-MB-435 melanoma -7.7%

COC1=CC(c2ccc[nH]2)=N/C1=C\c1[nH]c(C)c(CC(=O)OCc2ccccc2)c1CCC(=O)OCc1ccccc1
inactive: OVCAR-4 ovarian 13.6% | IGROV1 ovarian 12.6%
active: SR leukemia -36.2% | RPMI-8226 leukemia -50.8% | OVCAR-5 ovarian -17.1% | SK-OV-3 ovarian -13.6% | OVCAR-3 ovarian -86.8% | HS 578T breast -18.9% | NCI/ADR-RES ovarian -26.4% | T-47D breast -3.22% | BT-549 breast -31.6% | MDA-MB-435 melanoma -49.2% | SW-620 colon -30.9% | MCF7 breast 4.14% | HCT-116 colon -68.9% | HCC-2998 colon -3.69% | KM12 colon -38.9%

CSc1oc(C)nc1[P+](c1ccccc1)(c1ccccc1)c1ccccc1
active: RPMI-8226 leukemia 6.31% | T-47D breast 8.57%
inactive: SR leukemia 30.6% | OVCAR-5 ovarian 83.1% | OVCAR-4 ovarian 34.6% | SK-OV-3 ovarian 57.7% | IGROV1 ovarian 60.6% | OVCAR-3 ovarian 36.9% | HS 578T breast 55% | NCI/ADR-RES ovarian 106% | BT-549 breast 43.4% | MDA-MB-435 melanoma 41% | SW-620 colon 65.1% | MCF7 breast 23.5% | HCT-116 colon 33.4% | HCC-2998 colon 42.8% | KM12 colon 23%

O=C(Nc1nc2ccccc2s1)c1ccc(F)cc1
inactive: SR leukemia 98.4% | RPMI-8226 leukemia 88.5% | OVCAR-5 ovarian 101% | SK-OV-3 ovarian 108% | IGROV1 ovarian 88.9% | OVCAR-3 ovarian 104% | HS 578T breast 140% | NCI/ADR-RES ovarian 95.7% | T-47D breast 55.3% | BT-549 breast 109% | MDA-MB-435 melanoma 101% | SW-620 colon 112% | MCF7 breast 68.1% | HCT-116 colon 92.8% | HCC-2998 colon 69.9% | KM12 colon 52.8%

NC(=O)c1ccc(-c2c3ccccc3cc3c2ccc2ccccc23)cc1
inactive: SR leukemia 15.9% | RPMI-8226 leukemia 49.7% | OVCAR-5 ovarian 74.7% | OVCAR-4 ovarian 80% | SK-OV-3 ovarian 69.5% | IGROV1 ovarian 42.6% | NCI/ADR-RES ovarian 16.6% | T-47D breast 60.4% | BT-549 breast 29.1% | SW-620 colon 17.1% | MCF7 breast 17.7% | HCT-116 colon 33.4% | HCC-2998 colon 60%
active: OVCAR-3 ovarian 3.85% | HS 578T breast -12.4% | MDA-MB-435 melanoma 0.545% | KM12 colon 3.27%

CC1CCc2c(C(=O)Nc3ncc(Cc4cccc([N+](=O)[O-])c4)s3)csc2C1 (configuration not stated)
inactive: SR leukemia 26.7% | RPMI-8226 leukemia 33% | OVCAR-5 ovarian 34.7% | OVCAR-4 ovarian 39.3% | SK-OV-3 ovarian 21.6% | IGROV1 ovarian 30.7% | HS 578T breast 19.1% | NCI/ADR-RES ovarian 15.6% | T-47D breast 27.8% | SW-620 colon 23.3% | MCF7 breast 17.1% | HCT-116 colon 19% | HCC-2998 colon 41.2% | KM12 colon 18.2%
active: OVCAR-3 ovarian 1.09% | MDA-MB-435 melanoma -42%
